From the supplement of paper PMC6555819

Assays:
Assay in all cases: PBM binding z-score (relative to random genomic background probes); higher = stronger binding; sequences stand for … in GC…GCGATTGACAGCGTAGAATGAAGG
[1] = tested on: FXR:RXRa (NR concentration 270 nM, RXRa partner concentration 90 nM)
How it was run: (§1)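 Ligand-free nuclear receptor dimers were bound for 1 h to custom Agilent 4×180K protein-binding microarrays. Detection used antibodies against each partner (one per run). Binding z-scores rest on regression-normalized fluorescence, with random background probes as the reference.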

[2] = tested on: LXRa:RXRa (NR concentration 270 nM, RXRa partner concentration 90 nM)
How it was run: as §1

[3] = tested on: LXRa homodimer (NR concentration 270 nM)
How it was run: as §1

[4] = tested on: LXRb:RXRa (NR concentration 270 nM, RXRa partner concentration 90 nM)
How it was run: as §1

[5] = tested on: LXRb homodimer (NR concentration 270 nM)
How it was run: as §1

[6] = tested on: PPARa:RXRa (NR concentration 270 nM, RXRa partner concentration 90 nM)
How it was run: as §1

[7] = tested on: PPARg:RXRa (NR concentration 180 nM, RXRa partner concentration 90 nM)
How it was run: as §1

[8] = tested on: PPARg:RXRa 270nM:90nM, anti-RXR (NR concentration 270 nM, RXRa partner concentration 90 nM)
How it was run: as §1

[9] = tested on: PPARg:RXRa 30nM:10nM, anti-RXR (NR concentration 30 nM, RXRa partner concentration 10 nM)
How it was run: as §1

[10] = tested on: PPARg:RXRa 90nM:30nM, anti-RXR (NR concentration 90 nM, RXRa partner concentration 30 nM)
How it was run: as §1

Sequence	PBM binding z-score [1]	PBM binding z-score [2]	PBM binding z-score [3]	PBM binding z-score [4]	PBM binding z-score [5]	PBM binding z-score [6]	PBM binding z-score [7]	PBM binding z-score [8]	PBM binding z-score [9]	PBM binding z-score [10]
CCAGACAGGTGAAAGGTAACTCTGTCTGGTACGC	0.257	1.07	-0.318	0.89	-0.274	3.45	5.57	6.03	4.71	5.8
ACTTACGGGTCAACGAGGTTGTAGCACGCGTATA	6.76	4.66	0.172	4	0.502	5.6	5.04	4.93	1.89	3.69
TCTGCTAGGTCAACTATGGTCAGCTAATCTGCTA	4.09	3.35	0.302	2.35	0.258	3.65	2.72	3.29	2.15	2.81
GGAACGAGGGCATTCGACTTGATAGCATGGCGAT	0.596	0.173	-0.634	-0.0929	-0.467	1.41	1.14	0.717	-0.0237	0.28
GCAGACACGTGAAACGCAGGTAACTCAGGGTGGC	-0.868	-0.737	-0.81	-0.691	-1.29	-0.718	0.584	-0.446	-0.559	-0.87
CGAACTAGGTCAGAACCGGACAGTGAAGGATGAT	0.841	0.508	-0.0192	0.198	-0.379	2.72	4.56	4.31	1.5	3.4
TCTTGTTGGTCACGGAGGTCACACACGACGGGTA	3.76	3.86	3.29	3.62	2.2	4.14	3.58	4.44	3.5	4.07
TAACCTAGGTCATTGGGCCAGTATAGTACGCATC	5.13	4.92	2.81	3.43	0.934	4.54	4.87	4.88	1.89	3.88
TAGCCTAGGTCATTGGTCCAGTATAGTACGCATC	3.97	3.31	1.33	2.7	0.535	3.56	2.48	2.55	0.941	2.27
GCTGCTATGTCAGGTTGGTCAGCTAACGGGTACG	-0.0269	-0.171	-0.277	-0.513	-0.58	-0.327	-0.164	-0.401	-0.739	-0.312
ATAAGTAGGTTATCGGGTCATTCAGTTTGCGCAT	3.42	3.08	1.77	3.11	1.39	5.07	7.54	6.6	3.83	6.09
TTACCAAGGTGAAAGGTCGTTGTTGCACGCCTTG	3.74	3.17	0.187	3.12	-0.415	5.29	8.39	7.47	6.57	8.04
GCTAGAAGGCCATTTGGGTCACTCAATGACGGGC	0.421	0.146	-0.572	0.474	-0.706	1.49	0.807	0.44	-0.268	-0.245
AGAATGAGGTTACCAAAGATCAGGGACACGCTTG	2.25	6.38	-0.0151	3.01	-0.234	3.38	2.84	2.9	0.908	2.29
GCTTGGAGATCAAGGTTAAGAAAGACTAAGCTAA	0.0543	0.942	-0.403	0.686	-1.08	1.57	0.135	0.864	0.225	0.671
CCTCGGAGGACAGAAGGTCCGAGCTGTCCGCTTT	-0.475	-0.736	-0.887	-1.15	-0.992	-1.11	-0.956	-1.22	-1.48	-1.44
ATCTCGAGGTAACAAGTTCAGTGAAAGAGAGGAC	0.617	0.888	0.333	0.61	0.253	1.51	0.717	0.867	-0.0837	0.456
CCTGCTGGGTCAATGGTCAGCTAAAGCAGCTCGC	2.08	1.41	-0.526	1.11	-0.873	2.95	3.53	4.63	1.83	3.72
TCTAGTTGGTCAAAGGTCACAGACTCGAAATGCG	6.15	6.04	3.48	5.55	1.44	6.87	11.5	10	10.8	11.2
CCGACTGGGGCATAAGGTTACGATAAGCCAGCCC	0.452	0.99	-0.328	0.815	-1.42	2.41	2.58	3.55	1.47	3.22
CCTTACGGGTCACGAGGTTATAACACGACGAGCG	6.57	4.63	0.527	4.2	-0.0357	6.03	7.47	6.56	3.19	5.53
TCTGCTAGGTCAACGATGGTCAGCTAATCTGCTA	3.45	2.96	-0.225	1.44	-0.144	3.19	2.69	3.14	1.76	2.48
CAGGCTAGGTCAGGGCCAGTATAGGAGGAACGTT	1.56	0.779	-0.274	0.278	-0.895	2.06	1.39	1.07	-0.194	0.297
GCAGCCAGGTGAAACGCAGGTAACTCAGGGTGGC	-0.375	-0.533	-0.628	-0.952	-1.52	0.132	0.166	-0.353	-0.793	-0.229
